NR3A LBD binder = modulators (binders) of human NR3A ligand-binding domain | 340,000 compounds, 2.5% hits | NR3A LBD differential scanning fluorimetry, Tm shift; 0% = protein alone, 100% = glycine-bound protein | Tm shift relative to glycine control, % at 25 µM;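 active means melting temperature shift of at least 10% of the positive control shift, at one fixed dose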
NadD block = inhibitors of Staphylococcus aureus NadD; purified NadD enzyme, colorimetric absorbance read-out; inhibition, % at 20 µM; 360,000 compounds, 0.78% hits; in the data active means inhibition above about 26%
esBAF inh = blocks esBAF chromatin remodeling in mouse ES cells; reporter increase, % at 12.5 µM; 350,000 compounds, 2% hits; Bmi1-luciferase knock-in reporter, 24 h; 100% = twice the neutral-well signal; in the data active means activation above about 40%;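 further: 0% = median of the plate's neutral control wells and 100% = double that signal; a rise in the Bmi1 reporter signal indicates esBAF inhibition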
SKN-1 block = inhibitors of C. elegans SKN-1. C. elegans VP596 Pgst-4::GFP/RFP ratio, acrylamide-induced, 24 h. inhibition, % at 21.8 µM. 360,000 compounds, 0.49% hits;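 active means interference check ratio from 0.5 to 1.5 plus GFP to RFP signal ratio inhibition reaching or exceeding a fixed threshold, cut at about 30% in these data, passing the limit was not always enough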
SMARCA2 act = increases SMARCA2 function in MMTV reporter cells; MG213 cells, MMTV-luciferase reporter, dexamethasone, overnight; activation, % at 9.1 µM; 370,000 compounds, 1% hits; AID 652017; in the data active means activation above about 7.8%;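 further: 0% = vehicle wells and 100% = reference activator wells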
Vif inh = blocks HIV Vif function. inhibition, % at 7.49 µM. 340,000 compounds, 0.35% hits. HEK293T cells, Vif self-association by quenched fluorescence, imaging, 24 h. AID 602346; in the data active means inhibition above about 50%, passing the limit was not always enough
Numbers without * were called inactive; ? = inconclusive; · = not tested or not shown. The list is not random: actives were taken first. Their share in the collection is about 5.2%.

SMILES	NR3A LBD binder	NadD block	esBAF inh	SKN-1 block	SMARCA2 act	Vif inh
Cc1nc2cc(NC(=O)c3ccc(S(=O)(=O)N(C)c4ccccc4)cc3)ccc2o1	-7	-1	83*	3	-3	-11
COc1ccc(C(=O)Cc2ccc(OC)c(OC)c2)cc1	3	8	42*	5	5	-8
C[C@H](CO)N1C[C@H](C)[C@@H](CN(C)C(=O)Nc2ccc(F)cc2)OCCCC[C@H](C)Oc2ccc(NC(=O)CCCN(C)C)cc2C1=O	·	·	3	·	·	·
CCN(c1ccccc1)c1ncnc2c1cnn2-c1ccccc1	0	-2	76*	-11	4	-7
NS(=O)(=O)c1ccc(N/N=C/c2ccccc2Br)cc1	14*	-7	·	7	1	6
C[C@H]1CN([C@@H](C)CO)S(=O)(=O)c2ccc(-c3ccc(F)cc3)cc2O[C@@H]1CN(C)S(C)(=O)=O	·	·	3	·	·	·
COc1ccccc1-c1ccc([C@@H]2[C@@H](C#N)N(C(=O)C3CCCCC3)[C@@H]2CO)cc1	·	·	7	·	·	·
COc1ccc(C(=O)N2CCCC(Nc3ccc(C)c(C)c3)C2)cc1F (stereo unspecified)	16*	-2	·	-1	-1	1
CC1=CN(S(=O)(=O)c2ccc(C)cc2)C[C@@H]2c3ccccc3N(S(=O)(=O)c3ccc(C)cc3)[C@H]12	17*	2	-8	5	-3	·
Cc1ccc(C2NC(=O)c3c(sc(C)c3C)N2)c(O)c1 (stereo unspecified)	1	10	98*	-2	1	-2
C#CCOCCOCCOCCNc1nc(N2CCN(C(=O)[C@H](Cc3ccc(O)cc3)n3cc([C@@H](N)C(C)CC)nn3)CC2)nc(N2CCN(C(=O)[C@H](Cc3cc4ccccc4[nH]3)n3cc([C@@H](N)CC(C)C)nn3)CC2)n1 (stereo partly specified)	-3	·	·	·	-1	·
C=CCN1C(=O)N/C(=C/c2ccc(N3CCOCC3)o2)C1=O	·	·	·	·	6	·
CN(C)CC(=O)N1[C@H](C#N)[C@@H](c2ccc(C#Cc3cccnc3)cc2)[C@H]1CO	·	·	0	·	·	·
CCC(C)(C)NC(=O)C(NS(=O)(=O)c1cccs1)c1ccccc1 (stereo unspecified)	31*	0	-1	-9	1	·
COc1ccc(/C=N/N2CCOCC2)cc1COc1ccc(Cl)cc1	-8	0	·	2	7.9*	-4
O=C(CSC1=NS(=O)(=O)c2cc(Cl)ccc2N1)Nc1cccc(F)c1	19*	-6	0	-2	0	2
COc1ccc(C=C2SC(=O)NC2=O)cc1OC	16*	2	29	3	2	4
Cc1ccc(NC(=O)CSc2ccc(C(N)=O)cc2[N+](=O)[O-])cc1C	6	1	4	9	-2	-2
O=C(CSc1nc2ccccc2n1CCc1ccccc1)c1ccc(O)c(O)c1	3	36*	11	12	-6	6
CCCOc1ccc(/C=N/Nc2ccc(C(=O)O)cc2)c(OCCC)c1	21*	7	·	-6	0	-12
CC(C)NC(=O)N1[C@H](CO)[C@@H](c2ccccc2)[C@H]1CNC(=O)CN(C)C	·	·	2	·	·	·
CC1=NN(c2ccccc2)C(=O)C1N=Nc1cccc(O)c1 (stereo unspecified)	0	-5	52*	-5	5	-13
CSc1nc(N(CCO)CCO)c2sc3nc(-c4ccco4)c4c(c3c2n1)CCC4	-2	80*	-3	-12	2	-7
NS(=O)(=O)c1cccc(NC(=O)c2cc3ccccc3o2)c1	2	-3	·	-6	5	-3
O=C(C[C@H]1CC[C@@H]2[C@H](COC[C@@H](O)CN2S(=O)(=O)c2cccc(F)c2)O1)Nc1ccc(-c2ccccc2)cc1	·	·	-4	·	·	·
SMILES	NR3A LBD binder	NadD block	esBAF inh	SKN-1 block	SMARCA2 act	Vif inh
C[C@@H]1CN([C@@H](C)CO)C(=O)c2cc(NC(=O)Cc3ccccc3)ccc2O[C@H]1CN(C)S(=O)(=O)c1ccc(F)cc1	·	·	2	·	·	·
CCOC(=O)CSC1=C(C#N)C(C)C2=C(CCCC2=O)N1 (stereo unspecified)	4	3	62*	8	0	39
Cc1c(/C=N\NC(=O)C2COc3ccc(C(C)(C)C)cc3O2)c2ccccc2n1C (stereo unspecified)	10*	22	-3	4	-3	14
CCC(=O)N(C)/C=C1\Sc2ccccc2C1=O	2	-5	·	9	0	-2
OCCn1c(-c2ccc(F)cc2)csc1=Nc1ccccc1	0	-2	·	0	0	-1
COc1ccc(CN(C)C(c2ccccc2)c2nnnn2-c2ccccc2C)c(OC)c1C (stereo unspecified)	15*	2	-1	20	1	10
COc1cc(/C=C/C(=O)OC2CC3CCC2(C)C3(C)C)ccc1O (stereo unspecified)	2	-4	47*	9	2	11
O=[N+]([O-])c1ccc(Nc2nccc(Cl)n2)cc1	1	-4	·	45*	-2	-2
O=C(Nc1cccc(Cl)c1)N[C@@H]1CC[C@@H](CCNC(=O)C2CCCC2)O[C@H]1CO	·	·	-7	·	·	·
Cn1c(N/N=C/c2ccccc2)nc2sc3c(c2c1=O)CCC3	-2	4	·	48*	2	-9
C[C@@H]1CCCCO[C@H](CN(C)C(=O)CCC(F)(F)F)[C@@H](C)CN([C@@H](C)CO)C(=O)c2cc(NS(=O)(=O)c3cn(C)cn3)ccc2O1	·	·	1	·	·	·
COc1ccc(C2=NOC(C(=O)Nc3ccc(C(C)=O)cc3)C2)cc1OC (stereo unspecified)	-3	2	30	-2	4	-3
Cc1nn(-c2ccccc2)c(C)c1/C=N/NC(=O)CSc1nnc(SCc2cccc3ccccc23)s1	16*	21	·	2	-2	-10
O=C(NCc1nc(-c2ccc(C(F)(F)F)cc2)no1)Nc1ccc(F)cc1F	1	-2	·	-19	-2	2
CCOc1ccc(NC(=S)NC23CC4CC(CC(C4)C2)C3)cc1	-5	-1	5	0	-2	6
O=C(Nc1nc2c(Cl)cccc2s1)c1ccc(Br)o1	-1	0	39	3	1	-11
CCC(=O)Nc1ccc(Br)cn1	233*	-6	0	9	-2	-8
Nc1nc(Nc2ccccc2F)nc(N2CCCC2)c1[N+](=O)[O-]	-2	-7	70*	35	2	-5
COc1ccc(C(=O)Nn2c(SCC(=O)c3ccccc3)nc3ccccc3c2=O)cc1	-7	16	·	4	0	0
Nc1ccc(-c2nc3ccc(-c4nc5ccccc5o4)cc3[nH]2)cc1	18*	-7	·	16	4	5
O=C(CN(Cc1ccco1)C(=O)CNS(=O)(=O)c1ccc(Cl)cc1)NC1CCCCC1	-1	2	-4	38*	-1	?
Cc1ccc(NS(=O)(=O)c2ccc(C(=O)NNC(=O)c3ccccc3O)cc2)cc1	10*	-1	-11	-27	-2	-6

Assay outcomes from PubChem.
